Measurements published in PubChem BioAssay.
Activity calls are given as the source filed them.

Key:
[1] = E. coli DRC41 culture turbidity changes, primary screen, E. coli filamentation inducer project, strain DRC41, OD650, 48 h (AID 1152);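 also: E. coli MC1000 strain DRC41 lacking acrAB efflux pump and sulA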; conditions: E. coli DRC41 (acrAB sulA), higher = more signal, called active from +8 up or from −8 down
[2] = small-molecule binders of probe aLefty1, primary screen, biochemical, small-molecule microarray, 635/667 nm fluorescence (AID 1153); conditions: higher = more signal;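 also: score merges spot fluorescence with signal-to-noise ratio from the scanned slide images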
[3] = PSAC antagonists in infected red cells, primary screen, cell-based, P. falciparum Indochina, OD700, 1 h (AID 1154); conditions: P. falciparum Indochina infected RBC osmotic lysis, higher = more signal, called active from +8 up or from −8 down
[4] = PSAC antagonists in infected red cells, primary screen, cell-based, P. falciparum Indochina, OD700, 2 h (AID 1155);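 also: lysis reports solute entry through the parasite surface anion channel PSAC; channel blockers reduce lysis of infected cells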; conditions: P. falciparum Indochina infected erythrocytes, osmotic lysis OD700; higher = more signal, called active from +8 up or from −8 down
[5] = osmotic lysis modulators in infected erythrocytes, primary screen, PSAC antagonist project, cell-based, P. falciparum Indochina, OD700, 3 h (AID 1156); conditions: higher = more signal, called active from +8 up or from −8 down
[6] = PSAC antagonists in infected red cells, primary screen, cell-based, P. falciparum Indochina, OD700, 18 h (AID 1157); conditions: P. falciparum Indochina infected erythrocytes, osmotic lysis OD700, 18 h; higher = more signal, called active from +8 up or from −8 down
[7] = modulators of S6 phosphorylation in cells, primary screen, cell-based, A549, cytoblot, luminescence, serum-stimulated (AID 1158); conditions: A549 phospho-S6 cytoblot, 5 h, higher = more signal;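 also: serum-stimulated A549 lung adenocarcinoma cells; signal is phosphorylated S6 detected by cytoblot immunostaining with HRP secondary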
[8] = molecular target: NADPH oxidase 2 (Homo sapiens) (UniProt P04839); assay: NOX2-dependent H2O2 signal modulators, primary screen, NOX inhibitor project, cell-based, HEK293-NOX2, PMA-stimulated, Amplex Red fluorescence (AID 1159); conditions: 45 min, higher = more signal, called active from +8 up or from −8 down; also: test concentration not given here
NADPH oxidase 2 (Homo sapiens), sequence (P04839 whole entry, looked up): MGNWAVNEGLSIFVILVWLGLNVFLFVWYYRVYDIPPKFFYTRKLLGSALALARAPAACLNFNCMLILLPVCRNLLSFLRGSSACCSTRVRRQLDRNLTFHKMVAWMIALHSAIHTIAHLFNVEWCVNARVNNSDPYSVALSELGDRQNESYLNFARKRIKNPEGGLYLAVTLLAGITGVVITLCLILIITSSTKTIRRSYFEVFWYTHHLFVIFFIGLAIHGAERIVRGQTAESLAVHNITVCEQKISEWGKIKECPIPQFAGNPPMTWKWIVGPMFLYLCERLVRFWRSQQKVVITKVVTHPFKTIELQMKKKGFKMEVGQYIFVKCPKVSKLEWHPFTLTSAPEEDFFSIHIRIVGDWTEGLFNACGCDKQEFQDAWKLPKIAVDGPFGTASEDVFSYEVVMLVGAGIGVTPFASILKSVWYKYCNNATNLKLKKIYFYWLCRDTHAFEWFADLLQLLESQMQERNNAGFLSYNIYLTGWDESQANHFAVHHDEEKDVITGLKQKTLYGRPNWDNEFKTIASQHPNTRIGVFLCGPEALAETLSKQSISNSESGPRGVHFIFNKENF

[9] = molecular target: NADPH oxidase 4 (Homo sapiens) (UniProt Q9NPH5); assay: NOX4-dependent H2O2 signal modulators, primary screen, NOX inhibitor project, cell-based, HEK293-NOX4, tetracycline-induced, Amplex Red fluorescence (AID 1160); conditions: 45 min, higher = more signal, called active from +8 up or from −8 down
NADPH oxidase 4 (Homo sapiens), sequence (Q9NPH5 whole entry, looked up): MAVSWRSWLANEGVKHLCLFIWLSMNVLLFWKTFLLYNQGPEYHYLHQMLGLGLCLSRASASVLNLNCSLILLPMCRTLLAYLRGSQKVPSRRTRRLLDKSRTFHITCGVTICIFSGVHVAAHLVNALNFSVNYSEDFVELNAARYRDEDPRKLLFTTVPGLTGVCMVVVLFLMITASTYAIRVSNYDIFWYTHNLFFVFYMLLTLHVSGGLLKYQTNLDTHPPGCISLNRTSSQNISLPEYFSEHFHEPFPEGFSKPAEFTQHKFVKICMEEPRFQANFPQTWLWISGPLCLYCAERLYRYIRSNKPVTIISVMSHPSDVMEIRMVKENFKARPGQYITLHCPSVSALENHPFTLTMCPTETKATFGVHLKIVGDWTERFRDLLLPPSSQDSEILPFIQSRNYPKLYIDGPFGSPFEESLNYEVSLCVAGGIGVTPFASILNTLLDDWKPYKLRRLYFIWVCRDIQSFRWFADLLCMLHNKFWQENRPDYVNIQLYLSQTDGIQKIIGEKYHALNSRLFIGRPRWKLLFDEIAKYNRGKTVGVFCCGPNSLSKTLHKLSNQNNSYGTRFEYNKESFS

[10] = molecular target: NADPH oxidase 5 (Homo sapiens) (UniProt Q96PH1); assay: NOX5-dependent H2O2 signal modulators, primary screen, NOX inhibitor project, cell-based, HEK293-NOX5, Amplex Red fluorescence (AID 1161); conditions: HEK293-NOX5, ionomycin, 45 min, higher = more signal
NADPH oxidase 5 (Homo sapiens), sequence (Q96PH1 whole entry, looked up): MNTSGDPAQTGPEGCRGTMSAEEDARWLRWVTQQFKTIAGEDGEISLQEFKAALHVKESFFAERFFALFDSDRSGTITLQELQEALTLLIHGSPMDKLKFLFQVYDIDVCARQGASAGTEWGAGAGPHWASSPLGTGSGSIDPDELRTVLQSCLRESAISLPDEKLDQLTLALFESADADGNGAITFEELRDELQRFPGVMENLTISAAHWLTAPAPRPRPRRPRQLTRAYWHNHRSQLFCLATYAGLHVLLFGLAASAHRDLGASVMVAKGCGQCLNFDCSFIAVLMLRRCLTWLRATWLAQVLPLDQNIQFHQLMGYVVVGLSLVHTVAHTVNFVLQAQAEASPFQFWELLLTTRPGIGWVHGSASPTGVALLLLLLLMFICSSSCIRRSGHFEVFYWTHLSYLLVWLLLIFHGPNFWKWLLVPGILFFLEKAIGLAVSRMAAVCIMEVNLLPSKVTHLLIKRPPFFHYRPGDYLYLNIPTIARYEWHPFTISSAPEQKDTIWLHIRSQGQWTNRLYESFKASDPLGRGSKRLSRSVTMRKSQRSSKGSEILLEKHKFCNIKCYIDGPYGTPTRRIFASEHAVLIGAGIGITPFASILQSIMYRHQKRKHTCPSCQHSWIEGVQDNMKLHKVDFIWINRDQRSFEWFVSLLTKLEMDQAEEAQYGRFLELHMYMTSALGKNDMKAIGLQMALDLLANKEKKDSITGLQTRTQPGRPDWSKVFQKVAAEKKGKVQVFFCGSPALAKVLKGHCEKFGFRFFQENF

[11] = A549 cell viability effects, profiling panel, calcein-AM fluorescence, 48 h, basal (AID 1162); conditions: higher = more signal; also: test concentration not given here
[12] = adipocyte viability effects, profiling panel, cell-based, 3T3-L1 adipocytes, calcein-AM fluorescence, 48 h, basal (AID 1163); conditions: 3T3-L1 adipocytes viability, higher = more signal; also: test concentration not given here
[13] = HepG2 cell viability effects, profiling panel, calcein-AM fluorescence, 48 h, basal (AID 1164); conditions: higher = more signal; also: test concentration not given here
[14] = MM1S cell viability effects, profiling panel, calcein-AM fluorescence, 48 h, basal (AID 1165); conditions: higher = more signal;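 also: viability of MM1S multiple myeloma cells under basal unstimulated conditions; test concentration not given here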
[15] = basal RPMI8226 viability, no added stimulus, profiling panel, cell-based, calcein-AM fluorescence, 48 h, PK04 Diversity Set (AID 1166); conditions: RPMI8226 myeloma viability, higher = more signal;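 also: cells grown under basal conditions without added stimulus; test concentration not given here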
[16] = basal HepG2 mitochondrial membrane potential changes, profiling panel, cell-based, JC-1 fluorescence, 24 h, 100 nL compound (AID 1167); conditions: higher = more signal; also: test concentration not given here
[17] = basal 3T3-L1 adipocyte mitochondrial potential changes, profiling panel, cell-based, JC-1 fluorescence, 3T3-L1 adipocytes, 24 h, 100 nL compound (AID 1168); conditions: JC-1 mitochondrial fluorescence, higher = more signal, called active from +8 up or from −8 down; also: test concentration not given here
[18] = basal RPMI8226 mitochondrial membrane potential changes, profiling panel, cell-based, JC-1 fluorescence, 24 h, 100 nL compound (AID 1169); conditions: RPMI8226 myeloma, JC-1 mitochondrial potential fluorescence, higher = more signal; also: test concentration not given here
[19] = basal MM1S mitochondrial membrane potential changes, profiling panel, cell-based, JC-1 fluorescence, 24 h, 100 nL compound (AID 1170); conditions: higher = more signal; also: test concentration not given here
[20] = A549 lung cancer cell viability effects, profiling panel, resazurin fluorescence, 24 h, PK04 Diversity Set (AID 1171); conditions: higher = more signal, called active from +8 up or from −8 down; also: test concentration not given here

SMILES | z-score [1] | composite z-score [2] | z-score [3] | z-score [4] | z-score [5] | z-score [6] | z-score [7] | z-score [8] | z-score [9] | z-score [10] | z-score [11] | z-score [12] | z-score [13] | z-score [14] | z-score [15] | z-score [16] | z-score [17] | z-score [18] | z-score [19] | z-score [20]
CC(CCN1CCCc2nc(C)c(C)cc21)=NOC[C@@H](C)[C@H](OCc1ccccc1)C(C)C | 0.259 (inactive) | -0.147 | 1.25 (inactive) | -1.75 (inactive) | -0.167 (inactive) | -1.84 (inactive) | 2 | -2.43 (inactive) | -1.68 (inactive) | -1.12 | 0.803 | 1.05 | 1.18 | -2.37 | 0.0389 | 1.94 | -0.584 (inactive) | 0.395 | -1.46 | -0.602 (inactive)
CC(C)CON=C1C[C@@H](O)[C@@H](O)[C@@H]2[C@@H]3C(=O)N(c4ccc(F)cc4F)C(=O)[C@@H]3CC[C@@H]12 | -0.177 (inactive) | -0.0984 | 1.3 (inactive) | -0.913 (inactive) | -0.116 (inactive) | -2.29 (inactive) | -0.164 | -1.11 (inactive) | -1.87 (inactive) | -3.22 | -0.793 | 0.44 | -0.464 | -0.102 | -0.587 | 1.31 | -0.4 (inactive) | -0.648 | -0.425 | 0.491 (inactive)
O=C1[C@H]2[C@H]3[C@H](O)[C@H](O)CC(=NOC[C@@H](O)COCc4ccco4)[C@@H]3CC[C@H]2C(=O)N1Cc1ccc2c(c1)OCO2 | 1.56 (inactive) | -0.0984 | 30 (active) | 4.77 (inactive) | 0.826 (inactive) | 1.01 (inactive) | 0.236 | -2.68 (inactive) | 0.499 (inactive) | 0.351 | 0.751 | 0.0548 | 0.579 | 0.477 | 0.677 | 1.07 | 0.231 (inactive) | 0.727 | -1.18 | 0.178 (inactive)
CCN1C(=O)[C@H]2[C@H]3[C@H](O)[C@H](O)CC(=NOC[C@@H](O)COCc4ccco4)[C@H]3CC[C@H]2C1=O | 0.537 (inactive) | -0.22 | -0.392 (inactive) | -0.025 (inactive) | -0.468 (inactive) | 0.108 (inactive) | -0.18 | -7.58 (inactive) | 0.0462 (inactive) | 0.262 | -0.199 | 0.47 | -0.0911 | 0.133 | -0.229 | -0.326 | -0.128 (inactive) | 0.545 | 0.905 | -0.45 (inactive)
CO[C@@H]1COC(=O)[C@H](CCSC)NC(=O)CC=C[C@@H](C)COC(=O)[C@@H]2CCCN2C(=O)CC=C[C@H]1C | -0.785 (inactive) | 0.224 | 0.911 (inactive) | 0.727 (inactive) | 0.537 (inactive) | 0.354 (inactive) | -0.235 | -2.15 (inactive) | -0.045 (inactive) | 0.887 | -0.25 | -0.094 | 0.182 | 0.105 | 0.339 | 0.754 | 0.579 (inactive) | -0.79 | 0.326 | 0.285 (inactive)
CC(C)(C)N1C(=O)[C@H]2[C@H]3[C@H](O)[C@H](O)CC(=NOC[C@@H](O)COCc4ccco4)[C@H]3CC[C@H]2C1=O | 0.0965 (inactive) | 0.21 | 1.18 (inactive) | -0.423 (inactive) | 0.0556 (inactive) | 0.33 (inactive) | -0.159 | 0.119 (inactive) | 0.0791 (inactive) | 0.188 | -0.0309 | 0.676 | 0.082 | 0.406 | -0.139 | -0.368 | 0.856 (inactive) | -0.631 | -0.914 | -0.679 (inactive)
CO[C@H]1COC(=O)CC=C[C@@H](C)COC(=O)[C@H]2CCCN2C(=O)CC=C[C@H]1C | 0.694 (inactive) | -0.217 | -0.567 (inactive) | -0.25 (inactive) | -0.521 (inactive) | 0.0572 (inactive) | 0.43 | -0.166 (inactive) | 0.32 (inactive) | 0.364 | 1.22 | -0.429 | 0.707 | 0.462 | 0.18 | 0.722 | 0.00299 (inactive) | 0.418 | 0.748 | -0.823 (inactive)
COc1ccc(O[C@H]2C=C[C@@H](c3ccccc3)O[C@@H]2CO)cc1 | 0.0426 (inactive) | -0.0501 | 2.91 (inactive) | 1.29 (inactive) | -0.0071 (inactive) | 0.64 (inactive) | -0.781 | -0.242 (inactive) | -0.634 (inactive) | -2.07 | 0.109 | 0.0705 | -0.27 | -0.307 | -0.0698 | 0.194 | -0.637 (inactive) | 0.362 | -0.42 | -0.521 (inactive)
CCOC(=O)[C@H](CC(C)C)NC(=O)CCC1CC(OC(=O)NCCc2ccc(F)cc2)CC2(CCCC(COC(=O)NCc3cccc4ccccc34)O2)O1 (stereo not given in full) | -0.14 (inactive) | -0.147 | 15.2 (active) | 3.27 (inactive) | -1.34 (inactive) | 0.344 (inactive) | 0.927 | 0.135 (inactive) | 0.378 (inactive) | -0.0307 | -0.491 | -0.679 | -2.03 | -3.43 | -3.14 | 0.26 | -0.0268 (inactive) | 0.219 | -1.56 | 1.15 (inactive)
